Test results reported in PubChem BioAssay.
Records with an inconclusive call do not appear. The source made the active and inactive calls.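 Rule for the calls, unless noted: active = RAM network inhibition above 8.4% in each of two replicates, 3 SD over the compound average; inconclusive = above 8.4% inhibition in only one replicate; inactive = 8.4% inhibition or less in each replicate.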

Columns and labels:
[1] = Her2 expression decrease, cell viability multiplex – SKBR3 breast tumor cells, AlphaScreen, ATP viability, primary screen (AID 461;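 active = Her2 level under about 52% in both replicate screens, with viability over 70% of control, limit read from the data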;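 for Her2 level: lower value means less Her2 protein in the cells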;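 for viability: percent of carrier control wells set as 100% viability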); conditions: SKBR3 Her2 protein level, 18-24 h, measured here: SKBR3 viability, ATP luminescence, at 10 µM
[2] = molecular target: Receptor tyrosine-protein kinase erbB-2 (Homo sapiens) (UniProt P04626); test: as above; conditions: 18-24 h, at 10 µM, stronger effect = lower value
Receptor tyrosine-protein kinase erbB-2 (Homo sapiens), sequence (P04626 whole entry, looked up): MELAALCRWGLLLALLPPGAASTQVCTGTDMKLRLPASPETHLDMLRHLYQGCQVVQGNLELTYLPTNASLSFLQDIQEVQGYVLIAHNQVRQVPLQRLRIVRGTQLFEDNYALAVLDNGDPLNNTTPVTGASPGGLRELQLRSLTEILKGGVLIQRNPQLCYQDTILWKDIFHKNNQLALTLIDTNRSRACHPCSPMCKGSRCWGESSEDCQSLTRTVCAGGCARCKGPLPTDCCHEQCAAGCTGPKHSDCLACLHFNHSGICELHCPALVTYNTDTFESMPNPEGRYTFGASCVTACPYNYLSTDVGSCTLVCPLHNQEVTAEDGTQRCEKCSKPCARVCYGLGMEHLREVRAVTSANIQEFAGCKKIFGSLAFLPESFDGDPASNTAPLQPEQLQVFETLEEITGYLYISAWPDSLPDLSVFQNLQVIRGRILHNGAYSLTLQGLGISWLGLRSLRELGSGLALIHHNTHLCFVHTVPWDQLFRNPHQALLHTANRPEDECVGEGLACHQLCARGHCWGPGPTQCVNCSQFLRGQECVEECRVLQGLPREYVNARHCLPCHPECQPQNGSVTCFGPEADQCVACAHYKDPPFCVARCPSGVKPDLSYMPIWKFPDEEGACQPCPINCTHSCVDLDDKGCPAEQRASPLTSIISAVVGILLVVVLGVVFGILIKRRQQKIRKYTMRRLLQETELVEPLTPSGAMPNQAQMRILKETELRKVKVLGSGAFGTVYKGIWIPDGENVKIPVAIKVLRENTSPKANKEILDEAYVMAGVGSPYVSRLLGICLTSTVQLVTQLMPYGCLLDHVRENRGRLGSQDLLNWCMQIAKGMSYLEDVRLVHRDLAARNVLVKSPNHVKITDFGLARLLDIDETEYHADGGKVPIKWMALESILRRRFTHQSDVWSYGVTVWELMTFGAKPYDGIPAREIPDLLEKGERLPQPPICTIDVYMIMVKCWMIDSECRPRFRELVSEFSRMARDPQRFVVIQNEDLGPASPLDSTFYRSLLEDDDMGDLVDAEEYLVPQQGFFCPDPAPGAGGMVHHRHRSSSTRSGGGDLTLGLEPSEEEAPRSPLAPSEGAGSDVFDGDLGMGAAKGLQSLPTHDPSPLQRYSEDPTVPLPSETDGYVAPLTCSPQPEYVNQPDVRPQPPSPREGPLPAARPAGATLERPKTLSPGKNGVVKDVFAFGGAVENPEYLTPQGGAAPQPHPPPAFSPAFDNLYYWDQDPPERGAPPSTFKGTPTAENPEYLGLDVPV

[3] = reduced viability of SK-BR-3 breast cancer cells – cell-based, 24 h, human, pilot screen (AID 572;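 active = viability at or below 10% of carrier control in both of two separate runs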;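 note: compound exposure lasted between 18 and 24 h rather than exactly 24 h; 100% = carrier-treated control wells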); conditions: SK-BR-3 viability, CellTiter-Glo luminescence, at 10 µM, stronger effect = lower value
[4] = HUVEC growth inhibition – cell-based, human, primary screen (AID 575;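 active = viability at or below 30% in both replicate assays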;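 note: 100% = median of untreated cell wells with 0.1% DMSO on each plate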); conditions: HUVEC proliferation, CellTiter-Glo luminescence, 72 h; at 10 µM; stronger effect = lower value
[5] = H69AR cell proliferation blockers – human, duplicate replicates, primary screen (AID 580;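 active = viability at or under a set limit in both replicates, limit being median viability minus 3 SD, cut at about 48% in these data, passing the limit was not always enough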;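 note: 100% = mean luminescence of untreated wells and 0% = no signal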); conditions: H69AR lung tumor cells viability, ATP luminescence, 72 h; at 10 µM; stronger effect = lower value
[6] = MRP1 drug-resistance reversers in H69AR cells – cell-based, doxorubicin co-treatment, pilot screen (AID 601;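 active = viability loss from added drug above about 55%, and viability with drug at most 40%, in both replicates, limit read from the data, passing the limit was not always enough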); conditions: CellTiter-Glo, 72 h, at 10 µM; for differential viability (reversal): stronger effect = higher value
[7] = yeast transport mutant growth inhibition pilot in 384-well plates, post-Golgi transport modulator project (AID 636; in the data active = inhibition above about 31%); conditions: absorbance 615 nm, about 18 h, stronger effect = higher value
[8] = growth suppression of yeast trafficking mutant, preliminary HTS, modulators of trafficking downstream of Golgi apparatus project, 1536-format plate, OD 615 nm (AID 637; in the data active = inhibition above about 30%); conditions: yeast transport mutant growth, absorbance 615 nm, 18 h; stronger effect = higher value
[9] = S. cerevisiae growth inhibition in permissive medium (OD615), pilot counter-assay for S. cerevisiae lifespan shortening project, permissive growth control (AID 705;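 active = growth inhibition above 25% in both replicates, a cutoff set 3 SD above the mean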); conditions: OD615, 24 h, at 10 µM, stronger effect = higher value
[10] = S. cerevisiae growth inhibition in restrictive medium, OD615, pilot screen, restrictive growth control, yeast lifespan reduction project (AID 706;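 active = growth inhibition above a set limit, 3 SD over mean compound inhibition, in both replicates, cut at about 43% in these data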;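 note: modified DeaD lifespan yeast strain shifted to restrictive glucose medium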); conditions: OD615, 48 h, at 10 µM, stronger effect = higher value
[11] = doxorubicin toxicity protection in MRP-1 cells – H69AR cells, CellTiter-Glo, duplicate, MRP-1 activator project, pilot screen (AID 807;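 active = viability increase at or above a cutoff of the median across tested compounds plus 3 SD, cut at about 8.5% in these data, passing the limit was not always enough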;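 note: compound pretreatment 18-22 h then 72 h combined with doxorubicin; 0% = doxorubicin alone and 100% = vehicle without doxorubicin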); conditions: H69AR viability with doxorubicin, CellTiter-Glo luminescence; at 10 µM; stronger effect = higher value
[12] = viability of HCT116 without oncogenic beta-catenin – human colon tumor cells, pilot screen (AID 823;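 active = cell viability at or below a set limit in both duplicate runs, the limit being the all-compound median minus 4 SD, cut at about 23% in these data, passing the limit was not always enough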;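 note: 0% = wells killed by 20 µM Hyamine and 100% = untreated DMSO cell wells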); conditions: HCT116 beta-catenin knockout viability, CellTiter-Glo, 60 h; at 10 µM; stronger effect = lower value
[13] = viability of PTEN-null HCT116 cells – cell-based, HCT116 clonal line, CellTiter-Glo, pilot screen (AID 824;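 active = viability at or below 27.92% in each of two runs, the all-compound median minus 4 SD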;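 note: 0% = 20 µM Hyamine control and 100% = vehicle cell control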); conditions: HCT116 PTEN-deleted viability, 60 h, at 10 µM, stronger effect = lower value
[14] = RAM pathway blockade in budding yeast – dse1pr::URA3 reporter, 5-FOA selection, pilot screen (AID 869;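 active = inhibition over a set limit, the all-compound mean plus 3 SD, in both replicate runs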;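 note: 0% = DMSO wells with no growth and 100% = 10 µM 1-NA-PP1 with full growth; RAM network block rescues cells from 5-FOA so hits raise OD615 growth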); conditions: S. cerevisiae dse1pr::URA3 5-FOA growth, OD615, 2 d; at 10 µM; stronger effect = higher value; strain carries analog-sensitive mutant Cbk1 kinase
[15] = RAM signaling pathway blockade in yeast – S. cerevisiae, Pdr1DBD-CYC8 efflux-inhibited sensitized strain, primary screen (AID 1298);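 note: 0% = DMSO untreated cells without growth and 100% = 10 µM 1-NA-PP1 full growth; higher means more yeast growth rescued from 5-FOA killing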; conditions: S. cerevisiae cbk1-as DSE1-URA3 strain, 5-FOA growth OD615, 2 d; at 50 µM; stronger effect = higher value
[16] = H69AR cells + 2 uM doxorubicin, measured here: viability with 2 uM doxorubicin, stronger effect = lower value
[17] = H69AR cells, compound alone cytotoxicity

Row | SMILES | viability [1] | Her2 level [2] | viability [3] | viability [4] | viability [5] | differential viability (reversal) ([6]; H69AR cells + 2 uM doxorubicin) | viability [6, 16] | viability [6, 17] | inhibition [7] | inhibition [8] | growth inhibition [9] | growth inhibition [10] | viability increase [11] | viability [12] | viability [13] | inhibition [14] | RAM network inhibition [15]
1 | COc1nnc(-c2ccc(C)c(S(=O)(=O)NCCO)c2)c2ccccc12 | 93.5% | 108% (inactive) | 93.5% (inactive) | 110% (inactive) | 87.9% (inactive) | -2.42% (inactive) | 90.3% | 87.9% | -1.04% (inactive) | -6% (inactive) | -0.385% (inactive) | 10% (inactive) | -1.67% (inactive) | 106% (inactive) | 101% (inactive) | -0.06% (inactive) | 2.58% (inactive)
2 | O=C(CN1CCN(Cc2ccccc2F)C1=O)NCc1cccnc1 | 94.5% | 94.5% (inactive) | 94.5% (inactive) | 108% (inactive) | 107% (inactive) | 17% (inactive) | 90.4% | 107% | -3.87% (inactive) | -1.97% (inactive) | 2.81% (inactive) | 6.51% (inactive) | -1.65% (inactive) | 100% (inactive) | 94.6% (inactive) | 0.605% (inactive) | 3.14% (inactive)
3 | Cc1cc(NC(=O)COc2cccc(C)c2C)no1 | 96% | 102% (inactive) | 96% (inactive) | 94.2% (inactive) | 108% (inactive) | 15.6% (inactive) | 92.5% | 108% | -0.53% (inactive) | -4.26% (inactive) | -0.27% (inactive) | 6.53% (inactive) | 3.52% (inactive) | 102% (inactive) | 105% (inactive) | 2.08% (inactive) | 2.68% (inactive)
4 | CN1CCN(C2=C(Cl)C(=O)N(c3cccc(Cl)c3)C2=O)CC1 | 80.5% | 96.5% (inactive) | 80.5% (inactive) | 87.7% (inactive) | 85% (inactive) | 4.44% (inactive) | 80.5% | 85% | 0.26% (inactive) | 5.67% (inactive) | -16.8% (inactive) | -5.5% (inactive) | -1.68% (inactive) | 96.3% (inactive) | 104% (inactive) | 0.75% (inactive) | 2.62% (inactive)
5 | Cc1cccc(OCC(=O)N2CCN(C(=O)Cc3ccccc3)CC2)c1 | 102% | 94% (inactive) | 102% (inactive) | 107% (inactive) | 97.3% (inactive) | -0.125% (inactive) | 97.5% | 97.3% | -7.33% (inactive) | -0.97% (inactive) | -11.1% (inactive) | -28.1% (inactive) | -2.39% (inactive) | 85.4% (inactive) | 81.4% (inactive) | 0.285% (inactive) | 0.56% (inactive)
6 | CCOC(=O)N1CCC(Nc2nc3ccccc3n3cnnc23)CC1 | 94% | 89.5% (inactive) | 94% (inactive) | 85.8% (inactive) | 87.1% (inactive) | 5.21% (inactive) | 81.9% | 87.1% | -0.13% (inactive) | 3.17% (inactive) | 0.55% (inactive) | -10.8% (inactive) | -4.12% (inactive) | 102% (inactive) | 95.2% (inactive) | 1.23% (inactive) | 4.35% (inactive)
7 | COc1cccc2cc(C(=O)N3CCN(c4ccc(C)cc4C)CC3)c(=O)oc12 | 116% | 110% (inactive) | 116% (inactive) | 93.7% (inactive) | 96.5% (inactive) | 7.98% (inactive) | 88.5% | 96.5% | -3.6% (inactive) | -6.67% (inactive) | -7.67% (inactive) | 5.05% (inactive) | -2.99% (inactive) | 85.3% (inactive) | 74.3% (inactive) | -0.005% (inactive) | 1.18% (inactive)
8 | CCOC(=O)N1CCC(NC(=O)c2ccc3c(c2)N(CC)CCS3)CC1 | 94.5% | 91.5% (inactive) | 94.5% (inactive) | 100% (inactive) | 74.2% (inactive) | -5.34% (inactive) | 79.6% | 74.2% | -6.93% (inactive) | -0.33% (inactive) | -10.9% (inactive) | -0.105% (inactive) | -3.08% (inactive) | 98.2% (inactive) | 97% (inactive) | 3.51% (inactive) | 2.26% (inactive)
9 | COC(=O)CSC1=C(C#N)C(c2ccc(F)cc2)CC(=O)N1 (stereo not given) | 109% | 105% (inactive) | 109% (inactive) | 101% (inactive) | 80.8% (inactive) | 0.195% (inactive) | 80.6% | 80.8% | -4.93% (inactive) | -4.75% (inactive) | 9% (inactive) | -15.4% (inactive) | -0.35% (inactive) | 100% (inactive) | 95.9% (inactive) | 0.905% (inactive) | -1.71% (inactive)
10 | Cc1ccccc1OCc1nnc2n1CC(C)S2 (stereo not given) | 99% | 95% (inactive) | 99% (inactive) | 88.6% (inactive) | 92.3% (inactive) | 1.37% (inactive) | 90.9% | 92.3% | -4.27% (inactive) | -2% (inactive) | 3.34% (inactive) | 16.6% (inactive) | 0.12% (inactive) | 97.8% (inactive) | 95.3% (inactive) | 0.795% (inactive) | -0.06% (inactive)
